Assay results: PubChem BioAssay (NCI)
This is part of a sample that, as a whole, favours compounds with a hit. Of some 79,000 tested, about 15% had one in any assay. Activity calls are given as the source filed them. Cut-off read from the data, not from the text of the source: active = growth inhibition above about 70%; inactive = the rest.

How the values were obtained:
[1] = NCI Yeast Anticancer Drug Screen. Data for the rad52 strain (AID 147);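 note: 0% = growth of vehicle-treated control cultures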; conditions: S. cerevisiae rad52 mutant growth inhibition, stronger effect = higher value
Procedure, shortened: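 DNA repair-defective yeast; compound exposure; growth scored against vehicle controls.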

[2] = NCI Yeast Anticancer Drug Screen. Data for the wt1 strain (AID 149);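 note: 0% = growth of vehicle-treated wt1 cultures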; conditions: S. cerevisiae wt1 strain (SPY 50644) growth inhibition, stronger effect = higher value
Procedure, shortened: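 Each compound is tested on wt1 yeast and the loss of growth versus vehicle gives the inhibition value.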

[3] = NCI Yeast Anticancer Drug Screen. Data for the rad50EPP+ strain (AID 151);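 note: 0% = growth of vehicle-treated control cultures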; conditions: S. cerevisiae rad50 mutant strain, stronger effect = higher value
Procedure, shortened: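 rad50EPP+ yeast treated with test compounds. Readout: growth vs vehicle control.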

[4] = NCI Yeast Anticancer Drug Screen. Data for the mgt1 strain (AID 153); conditions: S. cerevisiae mgt1 mutant growth inhibition, stronger effect = higher value
Procedure, shortened: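 Growth inhibition relative to vehicle controls was scored for the mgt1 yeast strain after compound exposure.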

[5] = NCI Yeast Anticancer Drug Screen. Data for the rad50 strain (AID 155);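 note: 0% = growth of vehicle-only cultures of the same strain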; conditions: S. cerevisiae rad50 strain growth inhibition, stronger effect = higher value
Procedure, shortened: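 Vehicle-treated cultures provide the reference for the growth inhibition reported for compound-exposed, repair-deficient yeast.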

[6] = NCI Yeast Anticancer Drug Screen. Data for the mec2-1 strain (AID 157); conditions: S. cerevisiae mec2-1 strain, stronger effect = higher value
Procedure, shortened: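 Growth inhibition is read against vehicle-treated controls after compound exposure of the mec2-1 yeast strain, which is defective in DNA damage repair or cell cycle control.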

[7] = NCI Yeast Anticancer Drug Screen. Data for the rad14 strain (AID 159);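 note: 0% = growth of vehicle-treated control cultures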; conditions: S. cerevisiae rad14 strain growth inhibition, stronger effect = higher value
Procedure, shortened: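 Inhibition of growth is reported for a repair-deficient yeast mutant following compound treatment, calculated relative to cultures that received vehicle.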

[8] = NCI Yeast Anticancer Drug Screen. Data for the sgs1 mgt1 strain (AID 161);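 note: 0% = growth of cultures given vehicle only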; conditions: S. cerevisiae sgs1 mgt1 strain, stronger effect = higher value
Procedure, shortened: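 Growth of a repair-deficient yeast mutant was monitored after compound treatment and expressed as inhibition relative to vehicle-treated cultures.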

[9] = NCI Yeast Anticancer Drug Screen. Data for the cln2 rad14 strain (AID 165);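 note: 0% = growth equal to vehicle treated cultures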; conditions: S. cerevisiae cln2 rad14 strain, stronger effect = higher value
Procedure, shortened: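 Growth inhibition, relative to vehicle-treated controls, is the read-out. The test organism is a yeast strain with defined genetic alterations, cln2 rad14.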

[10] = NCI Yeast Anticancer Drug Screen. Data for the bub3 strain (AID 167); conditions: S. cerevisiae bub3 mutant strain, stronger effect = higher value
Procedure, shortened: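 Mutant yeast screening strain plus compound; vehicle-treated cultures serve as the 0% inhibition reference.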

[11] = NCI Yeast Anticancer Drug Screen. Data for the wt2 strain (AID 169); conditions: S. cerevisiae wt2 strain growth inhibition, stronger effect = higher value
Procedure, shortened: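 Compound exposure of yeast; growth compared with vehicle controls; inhibition reported.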

[12] = NCI Yeast Anticancer Drug Screen. Data for the sgs1 strain (AID 173);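 note: 0% = growth of vehicle-only control cultures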; conditions: S. cerevisiae sgs1 mutant, stronger effect = higher value
Procedure, shortened: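 Compounds applied to genetically altered yeast; growth compared with vehicle-treated cultures to give % inhibition.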

[13] = NCI Yeast Anticancer Drug Screen. Data for the mlh1 rad18 strain (AID 175); conditions: S. cerevisiae mlh1 rad18 strain growth inhibition, stronger effect = higher value
Procedure, shortened: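 Cells of a genetically altered yeast strain, deficient in DNA damage repair, were treated with compound. Their growth was then compared with that of vehicle-treated cultures to give inhibition.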

[14] = NCI Yeast Anticancer Drug Screen. Data for the rad18 strain (AID 177); conditions: S. cerevisiae rad18 mutant growth inhibition, stronger effect = higher value
Procedure, shortened: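 Compounds are applied to a repair-deficient yeast strain, and growth is compared with that of vehicle-treated cultures to give percent inhibition.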

[15] = NCI Yeast Anticancer Drug Screen. Data for the CLN2oe strain (AID 163);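 note: 0% = growth of vehicle-only control cultures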; conditions: S. cerevisiae CLN2oe strain, stronger effect = higher value
Procedure, shortened: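 Compound-treated yeast; growth vs vehicle ctrl = % inhibition. Genetically altered strain (cell-cycle control).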

[16] = NCI Yeast Anticancer Drug Screen. Data for the mlh1 strain (AID 171);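 note: 0% = growth of vehicle-treated control cultures of the same strain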; conditions: S. cerevisiae mlh1 strain growth inhibition, stronger effect = higher value
Procedure, shortened: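 Compounds are applied to a genetically altered yeast strain, and its growth is compared with that of vehicle-treated cultures to give percent inhibition.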

[17] = at 5.0 µM (retest, dose inferred, filed as 0.5)
[18] = at 50.0 µM (retest, dose inferred, filed as 5.0)

Measured: growth inhibition

O=Cc1ccc(C(F)(F)F)cc1.[C-]#[O+].[C-]#[O+].[C-]#[O+].[Cr]
active: [1]; at 100.0 µM 70% | [5]; [18] 75% | [8]; [18] 81% | [8]; at 50.0 µM 78.5% | [13]; [18] 78%
inactive: [1]; at 1.2 µM 9% | [1]; at 3.7 µM 17% | [1]; at 11.0 µM 39% | [1]; at 33.0 µM 65% | [2]; at 1.2 µM 0% | [2]; at 3.7 µM 2% | [2]; at 11.0 µM 8% | [2]; at 33.0 µM 15% | [2]; at 100.0 µM 17% | [3]; at 1.2 µM 12% | [3]; at 3.7 µM 20% | [3]; at 11.0 µM 37% | [3]; at 33.0 µM 46% | [3]; at 100.0 µM 33% | [4]; at 1.2 µM 1% | [4]; at 3.7 µM 1% | [4]; at 11.0 µM 20% | [4]; at 33.0 µM 11% | [4]; at 100.0 µM 17% | [5]; at 1.2 µM 6% | [5]; at 3.7 µM 11% | [5]; [17] 3% | [5]; at 11.0 µM 23% | [5]; at 33.0 µM 38% | [5]; at 50.0 µM 67.8% | [5]; at 100.0 µM 40% | [6]; at 1.2 µM 5% | [6]; at 3.7 µM 2% | [6]; [17] -7% | [6]; at 11.0 µM 5% | [6]; at 33.0 µM 8% | [6]; [18] 47% | [6]; at 50.0 µM 61.6% | [6]; at 100.0 µM 14% | [7]; at 1.2 µM 6% | [7]; at 3.7 µM 8% | [7]; at 11.0 µM 15% | [7]; at 33.0 µM 30% | [7]; at 100.0 µM 30% | [8]; [17] -18% | [9]; [17] -15% | [9]; [18] 58% | [9]; at 50.0 µM 63.6% | [10]; at 1.2 µM -7% | [10]; at 3.7 µM -1% | [10]; [17] -18% | [10]; at 11.0 µM 12% | [10]; at 33.0 µM 21% | [10]; [18] -7% | [10]; at 50.0 µM 66.2% | [10]; at 100.0 µM 31% | [11]; at 1.2 µM 3% | [11]; at 3.7 µM 8% | [11]; at 11.0 µM 23% | [11]; at 33.0 µM 39% | [11]; at 100.0 µM 33% | [12]; at 1.2 µM 12% | [12]; at 3.7 µM 11% | [12]; at 11.0 µM 40% | [12]; at 33.0 µM 62% | [12]; at 100.0 µM 64% | [13]; [17] 11% | [13]; at 50.0 µM 63.3% | [14]; at 1.2 µM 1% | [14]; at 3.7 µM 3% | [14]; at 11.0 µM 20% | [14]; at 33.0 µM 40% | [14]; at 100.0 µM 62%

CNC(=O)ON(C(C)=O)C(=O)NC
inactive: [1]; at 1.2 µM -27% | [1]; at 3.7 µM -14% | [1]; at 11.0 µM -22% | [1]; at 33.0 µM -38% | [1]; at 100.0 µM -24% | [2]; at 1.2 µM -60% | [2]; at 3.7 µM -52% | [2]; at 11.0 µM -58% | [2]; at 33.0 µM -65% | [2]; at 100.0 µM -60% | [3]; at 1.2 µM -19% | [3]; at 3.7 µM -15% | [3]; at 11.0 µM -15% | [3]; at 33.0 µM -6% | [3]; at 100.0 µM 42% | [4]; at 1.2 µM -9% | [4]; at 3.7 µM 0% | [4]; at 11.0 µM 0% | [4]; at 33.0 µM 8% | [4]; at 100.0 µM 12% | [5]; at 1.2 µM -17% | [5]; at 3.7 µM -40% | [5]; [17] 13% | [5]; at 11.0 µM -20% | [5]; at 33.0 µM -17% | [5]; [18] 26% | [5]; at 100.0 µM -4% | [6]; at 1.2 µM -9% | [6]; at 3.7 µM -4% | [6]; [17] 2% | [6]; at 11.0 µM 5% | [6]; at 33.0 µM 4% | [6]; [18] 31% | [6]; at 100.0 µM -9% | [8]; [17] 62% | [15]; at 1.2 µM -30% | [15]; at 3.7 µM 2% | [15]; at 11.0 µM 19% | [15]; at 33.0 µM 14% | [15]; at 100.0 µM 11% | [9]; [17] 35% | [10]; at 1.2 µM 3% | [10]; at 3.7 µM 4% | [10]; [17] 31% | [10]; at 11.0 µM 23% | [10]; at 33.0 µM 35% | [10]; at 50.0 µM 52% | [10]; at 100.0 µM 60% | [11]; at 1.2 µM -24% | [11]; at 3.7 µM -20% | [11]; at 11.0 µM -22% | [11]; at 33.0 µM -42% | [11]; at 100.0 µM -10% | [16]; at 1.2 µM -43% | [16]; at 3.7 µM -27% | [16]; at 11.0 µM -11% | [16]; at 33.0 µM 4% | [16]; at 100.0 µM -9% | [12]; at 1.2 µM -26% | [12]; at 3.7 µM -49% | [12]; at 11.0 µM -13% | [12]; at 33.0 µM -15% | [12]; at 100.0 µM -19% | [14]; at 1.2 µM -6% | [14]; at 3.7 µM -24% | [14]; at 11.0 µM -21% | [14]; at 33.0 µM 0% | [14]; at 100.0 µM 24%
active: [8]; [18] 100% | [8]; at 50.0 µM 87.7% | [9]; [18] 99% | [9]; at 50.0 µM 86.2% | [10]; [18] 100%
